# Measured values as given in PubChem BioAssay (Tox21).
# Where “and” joins values, the source holds several entries; their conditions need not be identical. Equal entries are not always repeated. Results filed as inconclusive are left out. Where a call stands in place of a potency, no number is given. More than one record can exist for a structure, and the calls need not agree. Calls of active or inactive are those of the source. Unless noted, calls come from the whole dose curve; as a rule, active = well fitted curve in the direction sought with a large enough effect in the repeat runs; inconclusive = weak or mixed curves; inactive = no such curve, though single readings can be large; an effect the other way counts as inactive or inconclusive.
# Legend:
# [1] = qHTS RealTime-Glo MT Cell Viability Assay in HEK293 cells - 0 hour (AID 1224880); note: nearly all actives have a fitted effect of over 45% in size; note: potency is the fitted concentration of half-maximal effect
# Procedure, shortened: (§1)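 Viable HEK293 cells reduce a cell-permeant prosubstrate; the product diffuses out and is consumed by NanoLuc in the medium to give light. Compounds went in after a 5 h incubation and plates were read over the treatment course.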
# [2] = A CellTox Green Cytotoxicity Assay to monitor cytotoxicity in HEK293 cells - 32 hour (AID 1224881); note: nearly all actives have a fitted effect of over 40% in size; note: potency is the fitted concentration of half-maximal effect
# Procedure, shortened: (§2)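 Fluorescence intensity, read at 0, 8, 16, 24, 32 and 40 h of compound treatment, reflected dye binding to DNA of dead HEK293 cells; compounds (23 nL, DMSO) were added 5 h after plating cells with reagent.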
# [3] = A CellTox Green Cytotoxicity Assay to monitor cytotoxicity in HepG2 cells - 0 hour (AID 1224882); note: nearly all actives have a fitted effect of over 35% in size; note: potency is the fitted concentration of half-maximal effect
# Procedure, shortened: (§3)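 Using 1536-well format, dye-containing HepG2 suspension was seeded, allowed 5 h at 37 C/5% CO2, dosed by pintool with compounds, positive and negative controls, and imaged for fluorescence across 40 h.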
# [4] = A CellTox Green Cytotoxicity Assay to monitor cytotoxicity in HepG2 cells - 32 hour (AID 1224883); note: nearly all actives have a fitted effect of over 50% in size; note: potency is the fitted concentration of half-maximal effect
# Procedure, shortened: as §3
# [5] = A CellTox Green Cytotoxicity Assay to monitor cytotoxicity in HEK293 cells - 8 hour (AID 1224884); note: nearly all actives have a fitted effect of over 35% in size; note: potency is the fitted concentration of half-maximal effect
# Procedure, shortened: as §2
# [6] = qHTS RealTime-Glo MT Cell Viability Assay in HepG2 cells - 16 hour (AID 1224885); note: nearly all actives have a fitted effect of over 50% in size
# Procedure, shortened: (§4)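 HepG2 suspension premixed with RealTime-Glo reagents is plated at 600 cells per well and left 5 h at 37 C/5% CO2. Compounds in DMSO then go in, and bioluminescence reflecting viable cell number is recorded over 40 h.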
# [7] = qHTS RealTime-Glo MT Cell Viability Assay in HEK293 cells - 24 hour (AID 1224886); note: nearly all actives have a fitted effect of over 50% in size; note: potency is the fitted concentration of half-maximal effect
# Procedure, shortened: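 Reads taken at 0, 8, 16, 24, 32 and 40 h from the same wells. HEK293 cells (600/well) carried RealTime-Glo reagents from seeding, with compound added after a 5 h settle at 37 C.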
# [8] = qHTS RealTime-Glo MT Cell Viability Assay in HEK293 cells - 8 hour (AID 1224887); note: nearly all actives have a fitted effect of over 50% in size; note: potency is the fitted concentration of half-maximal effect
# Procedure, shortened: as §1
# [9] = A CellTox Green Cytotoxicity Assay to monitor cytotoxicity in HEK293 cells - 16 hour (AID 1224888); note: nearly all actives have a fitted effect of over 35% in size
# Procedure, shortened: as §2
# [10] = qHTS RealTime-Glo MT Cell Viability Assay in HepG2 cells - 0 hour (AID 1224889); note: nearly all actives have a fitted effect of over 50% in size
# Procedure, shortened: as §4
# [11] = A CellTox Green Cytotoxicity Assay to monitor cytotoxicity in HepG2 cells - 8 hour (AID 1224890); note: nearly all actives have a fitted effect of over 45% in size; note: potency is the fitted concentration of half-maximal effect
# Procedure, shortened: as §3
# [12] = qHTS assay to identify small molecule antagonists of the estrogen receptor alpha (ER-alpha) signaling pathway using the BG1 cell line in the presence of 0.1 nM 17-beta-estradiol - cell viability counter screen (AID 1259241); note: nearly all actives have a fitted effect of over 40% in size; note: potency is the fitted concentration of half-maximal effect
# Procedure, shortened: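 VM7Luc4E2 cells (endogenous full-length ER-alpha, 4xERE-luciferase), cultured 5 days in charcoal-stripped serum, exposed to compounds with 0.1 nM 17beta-estradiol (final) for 22 hr at 37C. Viability read in same wells as live-cell protease fluorescence after 30 min.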
# [13] = qHTS assay to identify small molecule antagonists of the androgen receptor (AR) signaling pathway using the MDA cell line in the presence of 0.5 nM R1881 - cell viability counter screen (AID 1259242); note: nearly all actives have a fitted effect of over 45% in size
# Procedure, shortened: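 Viability of MDA-kb2 cells was multiplexed with the luciferase AR readout; after 16 hr with compounds and R1881 at 0.5 nM final, CellTiter-Fluor fluorescence was recorded.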
# [14] = molecular target: Estrogen receptor (Homo sapiens) (UniProt P03372); assay: qHTS assay to identify small molecule antagonists of the estrogen receptor alpha (ER-alpha) signaling pathway using the BG1 cell line in the presence of 0.1 nM 17-beta-estradiol (AID 1259244); note: nearly all actives have a fitted effect of over 50% in size
# Sequence of Estrogen receptor (Homo sapiens) (P03372 whole entry, looked up): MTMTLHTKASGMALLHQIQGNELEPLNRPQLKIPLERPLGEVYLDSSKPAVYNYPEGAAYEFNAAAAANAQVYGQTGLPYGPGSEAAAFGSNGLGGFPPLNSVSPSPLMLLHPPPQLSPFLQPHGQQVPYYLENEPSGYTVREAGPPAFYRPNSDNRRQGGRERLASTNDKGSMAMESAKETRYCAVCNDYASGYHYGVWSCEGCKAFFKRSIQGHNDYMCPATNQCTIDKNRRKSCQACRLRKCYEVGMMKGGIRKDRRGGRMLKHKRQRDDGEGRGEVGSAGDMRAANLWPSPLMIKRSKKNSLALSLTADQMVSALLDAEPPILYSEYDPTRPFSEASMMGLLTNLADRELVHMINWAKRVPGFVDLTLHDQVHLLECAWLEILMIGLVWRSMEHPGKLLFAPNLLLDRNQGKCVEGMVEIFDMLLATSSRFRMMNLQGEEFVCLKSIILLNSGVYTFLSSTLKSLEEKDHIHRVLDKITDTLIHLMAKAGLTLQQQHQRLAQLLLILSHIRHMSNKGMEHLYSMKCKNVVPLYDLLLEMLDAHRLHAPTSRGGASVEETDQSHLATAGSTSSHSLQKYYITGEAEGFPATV
# Procedure, shortened: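 Estradiol at 0.1 nM (final) stimulates the endogenous ER-alpha of VM7Luc4E2 cells carrying an ERE-driven luciferase; compounds are co-incubated 22 h at 37C and luciferase output quantified by luminescence.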
# [15] = qHTS assay to identify small molecule HDAC inhibitors (AID 1259364); note: potency is the fitted concentration of half-maximal effect;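 note: wild-type HCT-116 cells with endogenous class I/II HDAC activity; nearly all actives have a fitted effect of over 45% in size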
# Procedure, shortened: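 Read-out: luminescence of HDAC-Glo I/II reagent, 30 min RT, reflecting class I/II deacetylase activity in whole HCT-116 cells pre-exposed 2 h to DMSO-dissolved compounds.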
# [16] = qHTS assay to identify small molecule HDAC inhibitors - cell viability counter screen (AID 1259365)
# Procedure, shortened: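 Wild-type HCT-116 cells, 1,500/well, cultured overnight, then compound-treated 2 h at 37 C. Viability measured as ATP luminescence with CellTiter-Glo after 30 min at room temperature.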
# [17] = qHTS assay to identify small molecule phospholipidosis (PLD) inducers (AID 1259344; active = well fitted curve in the direction sought with a large enough effect; an effect the other way counts as inactive or inconclusive)
# Procedure, shortened: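 HepG2 cells, 900/well, treated with compound plus LipidTOX Red for 24 h at 37 C; amiodarone positive and DMSO negative controls. Fixed with paraformaldehyde/Hoechst, then high-content imaging scored LipidTOX pit count and integrated intensity per well and per cell.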
# [18] = qHTS assay to identify small molecule agonists of the sonic hedgehog signaling (Shh) pathway - cell viability counter screen (AID 1259366); note: nearly all actives have a fitted effect of over 50% in size
# Procedure, shortened: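 NIH/3T3-derived Gli1-Luc reporter cells, 2,000 per well, received compound after 4 h and were treated about 23 h at 37C. Viability measured in the same wells by CellTiter-Fluor fluorescence after 1 h.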
# [19] = qHTS assay to identify small molecule antagonists of the sonic hedgehog signaling (Shh) pathway - cell viability counter screen (AID 1259367); note: nearly all actives have a fitted effect of over 55% in size
# Procedure, shortened: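 NIH/3T3-derived Gli1-Luc reporter cells, 2,000/well, plated 4 hr before compound addition, then stimulated with conditioned medium for 24 hr at 37C. Viability measured in the same wells by CellTiter-Fluor fluorescence, reagent added at 23 hr for 1 hr.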
# [20] = molecular target: Androgen receptor (Homo sapiens) (UniProt P10275); assay: qHTS assay to identify small molecule antagonists of the androgen receptor (AR) signaling pathway using the MDA cell line in the presence of 0.5 nM R1881 (AID 1259243); note: nearly all actives have a fitted effect of over 50% in size
# Sequence of Androgen receptor (Homo sapiens) (P10275 whole entry, looked up): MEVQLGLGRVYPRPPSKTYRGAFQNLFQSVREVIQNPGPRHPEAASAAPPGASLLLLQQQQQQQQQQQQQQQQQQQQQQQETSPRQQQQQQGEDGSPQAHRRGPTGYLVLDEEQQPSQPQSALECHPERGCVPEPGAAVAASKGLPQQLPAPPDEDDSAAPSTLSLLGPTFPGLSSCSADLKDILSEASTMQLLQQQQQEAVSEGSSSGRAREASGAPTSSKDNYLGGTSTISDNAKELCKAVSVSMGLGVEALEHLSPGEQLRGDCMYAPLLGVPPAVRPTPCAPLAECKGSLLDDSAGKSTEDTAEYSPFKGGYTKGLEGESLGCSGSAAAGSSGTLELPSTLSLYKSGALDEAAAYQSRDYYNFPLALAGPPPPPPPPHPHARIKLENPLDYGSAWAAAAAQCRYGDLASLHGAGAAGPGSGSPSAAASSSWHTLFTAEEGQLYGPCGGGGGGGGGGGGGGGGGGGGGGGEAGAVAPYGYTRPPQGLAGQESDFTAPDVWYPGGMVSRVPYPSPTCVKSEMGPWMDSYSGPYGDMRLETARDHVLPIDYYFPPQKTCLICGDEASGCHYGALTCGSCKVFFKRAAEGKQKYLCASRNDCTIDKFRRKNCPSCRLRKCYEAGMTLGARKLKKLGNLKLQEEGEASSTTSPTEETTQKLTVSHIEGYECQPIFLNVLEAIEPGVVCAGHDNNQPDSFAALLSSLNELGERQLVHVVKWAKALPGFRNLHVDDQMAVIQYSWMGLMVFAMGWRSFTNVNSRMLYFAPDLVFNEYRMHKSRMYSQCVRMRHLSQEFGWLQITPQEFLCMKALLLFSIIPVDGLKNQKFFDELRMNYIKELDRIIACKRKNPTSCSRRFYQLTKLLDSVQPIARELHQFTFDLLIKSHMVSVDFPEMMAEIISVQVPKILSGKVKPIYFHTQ
# Procedure, shortened: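 Reporter cells cultured without CO2 receive test chemicals, then 0.5 nM R1881 final; after 16 hr at 37C, ONE-Glo is added and light output recorded.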
SMILES,Potency [1],Potency [2],Potency [3],Potency [4],Potency [5],Potency [6],Potency [7],Potency [8],Potency [9],Potency [10],Potency [11],Potency [12],Potency [13],Potency [14],Potency [15],outcome [16],outcome [17],Potency [18],Potency [19],outcome [20]
NC(=O)/N=N/C(N)=O,inactive,inactive,inactive,inactive,inactive,inactive,inactive,inactive,inactive,inactive,inactive,inactive,inactive,inactive,inactive,inactive,,,,
COC(=O)Nc1nc2ccc(Sc3ccccc3)cc2[nH]1,inactive,inactive,inactive,2.19 µM (active) and 952 nM (active),inactive,inactive,871 nM (active) and 952 nM (active),1.74 µM (active) and 2.13 µM (active),inactive,inactive,inactive,inactive,,,inactive,inactive,inactive,inactive,,
C=C(C)C(=O)OCCC[Si](OC)(OC)OC,inactive,inactive,inactive,inactive,inactive,inactive,inactive,inactive,inactive,inactive,inactive,inactive,inactive,inactive,inactive,inactive,,,inactive,
Oc1ccc(OCc2ccccc2)cc1,inactive,inactive,inactive,inactive,inactive,inactive,853 nM (active) and inactive,853 nM (active) and inactive,inactive,inactive,inactive,inactive,inactive,inactive,6.71 µM (active) and inactive,inactive,inactive,inactive,,
O=[N+]([O-])c1cc(N(CCO)CCO)ccc1NCCO,inactive,inactive,inactive,inactive,inactive,inactive,inactive,inactive,inactive,inactive,inactive,34.4 µM (active),,,,,,,inactive,inactive
CCCCC(CC)COC(=O)/C=C\C(=O)OCC(CC)CCCC (stereo not drawn),inactive,inactive,inactive,inactive,inactive,,inactive,inactive,inactive,inactive,inactive,inactive,,,inactive,inactive,,,inactive,inactive
CS(=O)(=O)c1ccc([C@@H](O)[C@@H](CO)NC(=O)C(Cl)Cl)cc1,inactive,inactive,inactive,inactive,inactive,inactive,inactive,inactive,inactive,inactive,inactive,inactive,,inactive,inactive,inactive,inactive,inactive,inactive,
CC1(C)CC(N=C=O)CC(C)(CN=C=O)C1 (stereo not drawn),inactive,inactive,inactive,inactive,inactive,inactive,inactive,inactive,inactive,,inactive,inactive,inactive,inactive,inactive,inactive,,,,
Cc1cc(NS(=O)(=O)c2ccc(N)cc2)no1,inactive,inactive,inactive,,inactive,inactive,inactive,inactive,inactive,inactive,inactive,inactive,,,inactive,inactive,inactive,,inactive,
CC1Cc2ccccc2N1NC(=O)c1ccc(Cl)c(S(N)(=O)=O)c1 (stereo not drawn),inactive,inactive,inactive,inactive,inactive,inactive,inactive,inactive,inactive,inactive,inactive,inactive,inactive,inactive,inactive,inactive,inactive,inactive,inactive,
CNC[C@H](O)[C@@H](O)[C@H](O)[C@H](O)CO,inactive,inactive,inactive,inactive,inactive,inactive,inactive,inactive,inactive,inactive,inactive,inactive,inactive,,inactive,inactive,inactive,inactive,,
CCCCC(CC)COC(=O)CCCCCCCC(=O)OCC(CC)CCCC (stereo not drawn),inactive,54.9 µM (active) and inactive,54.9 µM (active) and inactive,49 µM (active),54.9 µM (active) and inactive,inactive,24.5 µM (active) and inactive,inactive,,inactive,54.9 µM (active) and inactive,,inactive,,inactive,inactive,,inactive,,
O=C(O)c1ccc([N+](=O)[O-])cc1,inactive,inactive,inactive,inactive,inactive,inactive,inactive,inactive,inactive,,inactive,inactive,inactive,,inactive,inactive,,,,
CCC(=O)O,inactive,inactive,inactive,,inactive,inactive,inactive,inactive,inactive,inactive,inactive,inactive,,inactive,inactive,inactive,inactive,inactive,,
CC1(C)O[C@@H]2C[C@H]3[C@@H]4C[C@H](F)C5=CC(=O)CC[C@]5(C)[C@H]4[C@@H](O)C[C@]3(C)[C@]2(C(=O)CO)O1,17.4 µM (active) and 10.7 µM (active),inactive,38.9 µM (active) and inactive,43.6 µM (active) and inactive,inactive,inactive,inactive,inactive,inactive,,49 µM (active) and inactive,inactive,inactive,inactive,inactive,inactive,inactive,inactive,inactive,
CCCCOCCOCCOC(=O)CCCCC(=O)OCCOCCOCCCC,inactive,inactive,inactive,inactive,inactive,inactive,inactive,inactive,inactive,inactive,inactive,inactive,,inactive,inactive,inactive,,inactive,,
